Experimental data: PubChem BioAssay
For part of these data: Results with a measured potency or affinity are listed apart. The source made the active and inactive calls. Unless noted, no rule for the calls is given here.

What was measured:
[1] = antimalarial activity against Dd2 strain (AID 2302;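 active = growth inhibition above 50% at the single 2 µM test dose, taken to imply half-maximal potency below 2 µM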;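 also: 0% = DMSO untreated growth and 100% = chloroquine plus artemisinin killed control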); conditions: P. falciparum Dd2 in RBCs, LDH growth readout, 72 h; at 2 µM; active compounds read high
[2] = HepG2 cytotoxicity, primary screen, cytotoxicity control for P. falciparum antimalarial project, cell-based, ATP luminescence (AID 2303;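 active = inhibition above 50%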;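 also: 0% = DMSO wells and 100% = digitonin-killed cells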); conditions: HepG2 viability, 24-48 h, at 10 µM, active compounds read high
[3] = target: L-lactate dehydrogenase (Plasmodium falciparum (isolate CDC / Honduras)) (UniProt Q27743); test: PfLDH activity inhibition – cell lysate, 3D7 strain, counter-screen for P. falciparum growth inhibition project (AID 2304);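 also: 0% = vehicle and 100% = reference inhibitor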; conditions: P. falciparum 3D7 crude extract, LDH APAD/NBT absorbance; at 2 µM; active compounds read high
Sequence of L-lactate dehydrogenase (Plasmodium falciparum (isolate CDC / Honduras)) (Q27743 whole entry, looked up): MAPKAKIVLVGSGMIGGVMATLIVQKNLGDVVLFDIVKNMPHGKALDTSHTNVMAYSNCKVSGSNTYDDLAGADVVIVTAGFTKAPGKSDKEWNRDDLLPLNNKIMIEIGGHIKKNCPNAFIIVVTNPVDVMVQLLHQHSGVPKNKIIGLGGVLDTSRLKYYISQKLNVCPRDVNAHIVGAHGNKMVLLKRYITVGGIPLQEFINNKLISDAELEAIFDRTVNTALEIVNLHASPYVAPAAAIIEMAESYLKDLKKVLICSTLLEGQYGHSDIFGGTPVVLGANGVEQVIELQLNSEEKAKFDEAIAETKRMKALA

[4] = inhibition of 3D7 malaria parasite growth – strain 3D7 (AID 2306);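 also: 0% = DMSO wells and 100% = chloroquine plus artemisinin control wells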; conditions: P. falciparum 3D7 erythrocytic growth, LDH absorbance, 72 h; at 2 µM; active compounds read high
[5] = target: Calcium-dependent protein kinase 1 (Plasmodium falciparum (isolate 3D7)) (UniProt P62344); test: PfCDPK1 kinase inhibitors, biochemical, TCAMS library (AID 1159585; cut-off not given, nearly all actives have IC50 up to about 0.98 µM;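 also: inhibitors leave more ATP so luminescence rises with inhibition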); conditions: recombinant PfCDPK1, Kinase-Glo ATP depletion luminescence
Sequence of Calcium-dependent protein kinase 1 (Plasmodium falciparum (isolate 3D7)) (P62344 whole entry, looked up): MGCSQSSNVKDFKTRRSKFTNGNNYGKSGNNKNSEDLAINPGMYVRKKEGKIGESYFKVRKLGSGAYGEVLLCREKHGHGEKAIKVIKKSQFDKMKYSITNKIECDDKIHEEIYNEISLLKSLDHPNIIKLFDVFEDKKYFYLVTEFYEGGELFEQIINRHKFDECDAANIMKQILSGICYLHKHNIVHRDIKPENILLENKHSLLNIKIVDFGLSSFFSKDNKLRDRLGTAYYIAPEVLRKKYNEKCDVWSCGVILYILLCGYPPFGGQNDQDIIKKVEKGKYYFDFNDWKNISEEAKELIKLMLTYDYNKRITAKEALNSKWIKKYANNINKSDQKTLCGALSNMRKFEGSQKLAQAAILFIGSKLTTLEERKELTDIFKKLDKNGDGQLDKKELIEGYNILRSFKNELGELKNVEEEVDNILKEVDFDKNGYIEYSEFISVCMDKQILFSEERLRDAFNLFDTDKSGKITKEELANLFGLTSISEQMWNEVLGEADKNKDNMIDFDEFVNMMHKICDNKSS

[6] = target: Plasmodium falciparum protein kinase 6 (PK6, PF3D7_1337100) (UniProt Q8IDW1); test: PfPK6 kinase inhibitors, biochemical, TCAMS library (AID 1159586); conditions: recombinant PfPK6, Kinase-Glo ATP depletion luminescence
Sequence of Plasmodium falciparum protein kinase 6 (PK6, PF3D7_1337100) (Q8IDW1 1-305): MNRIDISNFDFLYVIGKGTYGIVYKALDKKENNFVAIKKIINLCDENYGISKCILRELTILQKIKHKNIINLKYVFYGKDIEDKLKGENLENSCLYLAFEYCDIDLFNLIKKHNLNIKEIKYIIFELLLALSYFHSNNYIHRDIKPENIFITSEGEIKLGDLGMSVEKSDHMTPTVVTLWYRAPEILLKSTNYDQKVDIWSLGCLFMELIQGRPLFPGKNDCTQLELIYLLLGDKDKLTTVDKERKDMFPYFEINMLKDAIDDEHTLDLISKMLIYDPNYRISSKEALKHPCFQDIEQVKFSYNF

[7] = target: Protein kinase 7 (PK7), Plasmodium falciparum 3D7 (PF3D7_0213400) (UniProt Q7YTF7); test: inhibition of Plasmodium PK7 catalytic activity – biochemical, TCAMS antimalarial set, Kinase-Glo luminescence (AID 1159587); conditions: recombinant PfPK7, Kinase-Glo ATP depletion luminescence
Sequence of Protein kinase 7 (PK7), Plasmodium falciparum 3D7 (PF3D7_0213400) (Q7YTF7 1-343): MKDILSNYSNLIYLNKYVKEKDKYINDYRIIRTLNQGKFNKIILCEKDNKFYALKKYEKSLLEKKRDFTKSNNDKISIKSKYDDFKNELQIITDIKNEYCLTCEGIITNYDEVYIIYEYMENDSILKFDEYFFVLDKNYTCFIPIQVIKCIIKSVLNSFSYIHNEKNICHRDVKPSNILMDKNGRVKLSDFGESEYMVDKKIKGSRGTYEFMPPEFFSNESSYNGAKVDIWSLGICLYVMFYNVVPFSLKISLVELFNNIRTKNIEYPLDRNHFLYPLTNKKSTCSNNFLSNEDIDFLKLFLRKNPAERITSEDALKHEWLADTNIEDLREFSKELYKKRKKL

[8] = target: Calcium-dependent protein kinase 4 (Plasmodium falciparum (isolate 3D7)) (UniProt Q8IBS5); test: PfCDPK4 kinase inhibitors, biochemical, TCAMS library (AID 1159588; cut-off not given, nearly all actives have IC50 up to about 0.91 µM); conditions: recombinant PfCDPK4, Kinase-Glo ATP depletion luminescence
Sequence of Calcium-dependent protein kinase 4 (Plasmodium falciparum (isolate 3D7)) (Q8IBS5 whole entry, looked up): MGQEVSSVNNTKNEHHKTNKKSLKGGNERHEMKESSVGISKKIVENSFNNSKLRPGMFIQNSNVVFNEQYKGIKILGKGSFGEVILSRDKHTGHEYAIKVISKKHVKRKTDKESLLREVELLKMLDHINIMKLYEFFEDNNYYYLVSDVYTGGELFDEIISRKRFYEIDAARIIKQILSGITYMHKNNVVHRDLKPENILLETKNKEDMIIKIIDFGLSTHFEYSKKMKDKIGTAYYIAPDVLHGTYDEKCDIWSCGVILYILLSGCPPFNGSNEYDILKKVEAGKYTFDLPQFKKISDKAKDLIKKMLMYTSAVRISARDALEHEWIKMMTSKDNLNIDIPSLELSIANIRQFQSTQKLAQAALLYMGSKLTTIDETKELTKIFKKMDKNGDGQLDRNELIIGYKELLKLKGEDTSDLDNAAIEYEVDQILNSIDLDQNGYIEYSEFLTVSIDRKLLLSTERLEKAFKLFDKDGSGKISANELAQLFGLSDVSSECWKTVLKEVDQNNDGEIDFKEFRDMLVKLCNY

O=C1c2ccccc2C(=O)N1c1ccc(S(=O)(=O)N2CCOCC2)cc1
inactive: growth inhibition [1] -1% | inhibition [2] -1% | inhibition [3] 3% | outcome [5] | outcome [6] | outcome [7] | outcome [8]
active: growth inhibition [4] 94%

O=C1COC2(CN1C1CCN(Cc3ccc(O)cc3Cl)C1)c1ccccc1-c1ccccc12 (stereo not drawn)
inactive: inhibition [2] 10% | inhibition [3] -1% | outcome [5] | outcome [6] | outcome [7] | outcome [8]
active: growth inhibition [1] 70% | growth inhibition [4] 82%

O=C(Nc1cccc(CN2CCCN(Cc3ncc[nH]3)CC2)c1)c1ccc(-c2ccccc2)cc1
inactive: inhibition [2] 23% | inhibition [3] -5% | outcome [5] | outcome [6] | outcome [7] | outcome [8]
active: growth inhibition [1] 56% | growth inhibition [4] 101%

CC1(C)CC(=O)c2c(O)cc(OCc3ccncc3)cc2O1
inactive: growth inhibition [1] 47% | inhibition [3] -1% | outcome [5] | outcome [6] | outcome [7] | outcome [8]
active: inhibition [2] 80% | growth inhibition [4] 92%

O=C(Nc1ccc2c(c1)CCC2)c1ccc(N2CCN(c3ccncc3)CC2)cc1
active: growth inhibition [1] 75% | inhibition [2] 72% | growth inhibition [4] 101%
inactive: inhibition [3] 4% | outcome [5] | outcome [6] | outcome [7] | outcome [8]

Cc1ccc(C(C)C)c(Oc2ccc3nc(N)nc(N)c3c2)c1
inactive: growth inhibition [1] 33% | inhibition [3] 2% | outcome [5] | outcome [6] | outcome [7] | outcome [8]
active: inhibition [2] 61% | growth inhibition [4] 96%

Cc1nc(-c2ccc(-c3ccc(C(=O)Nc4ccc(I)c(OCCN5CCCC5)c4)cc3)c(C)c2)no1
inactive: growth inhibition [1] 35% | inhibition [3] -1% | outcome [5] | outcome [6] | outcome [7] | outcome [8]
active: inhibition [2] 96% | growth inhibition [4] 95%

NC(N)=Nc1ccc(Cc2ccc(N=C(N)N)cc2)cc1
inactive: inhibition [2] 35% | inhibition [3] -1% | outcome [5] | outcome [6] | outcome [7] | outcome [8]
active: growth inhibition [1] 94% | growth inhibition [4] 93%

CNCCNCc1ccc(-c2cccc(-c3nc4ccc(F)cc4[nH]3)c2)cc1
inactive: growth inhibition [1] 1% | inhibition [2] 10% | inhibition [3] -1% | outcome [5] | outcome [6] | outcome [7] | outcome [8]
active: growth inhibition [4] 93%

CNCc1ccc(-c2ccc3ccnc(N)c3c2)cc1
inactive: inhibition [2] 46% | inhibition [3] 5% | outcome [5] | outcome [6] | outcome [7] | outcome [8]
active: growth inhibition [1] 98% | growth inhibition [4] 94%

COc1cc2nc(NCc3nc4ccccc4[nH]3)nc(N)c2cc1OC
active: growth inhibition [4] 97%
inactive: growth inhibition [1] 10% | inhibition [2] 3% | inhibition [3] -2% | outcome [5] | outcome [6] | outcome [7] | outcome [8]

CCCCc1cc(=O)oc2cc(C)cc(OCc3ccccc3F)c12
active: growth inhibition [1] 78% | growth inhibition [4] 92%
inactive: inhibition [2] 8% | inhibition [3] -1% | outcome [5] | outcome [6] | outcome [7] | outcome [8]

CCNc1cc(C(=O)N[C@@H](Cc2ccccc2)[C@H](O)CNC(C)(C)CCCC(C)C)c(F)c(N2CCCS2(=O)=O)c1
inactive: inhibition [2] -2% | inhibition [3] -4% | outcome [5] | outcome [6] | outcome [7] | outcome [8]
active: growth inhibition [1] 97% | growth inhibition [4] 98%

COc1cccc(OC(C)(C)c2nc(N[C@@H](C)c3ccccc3)c3cn[nH]c3n2)c1
inactive: inhibition [2] 44% | inhibition [3] -4% | outcome [5] | outcome [6] | outcome [7] | outcome [8]
active: growth inhibition [1] 69% | growth inhibition [4] 89%

COc1ccc(CN2C(=S)N(Cc3ccccc3)C(=O)C2CC(=O)Nc2ccccc2)cc1OC (stereo not drawn)
inactive: inhibition [2] 6% | inhibition [3] -2% | outcome [5] | outcome [6] | outcome [7] | outcome [8]
active: growth inhibition [1] 73% | growth inhibition [4] 96%

O=S(=O)(NC1CCCCN(Cc2ccccc2O)C1)c1ccc(C(F)(F)F)cc1 (stereo not drawn)
active: growth inhibition [4] 84%
inactive: growth inhibition [1] 39% | inhibition [2] 1% | inhibition [3] 7% | outcome [5] | outcome [6] | outcome [7] | outcome [8]

COc1ccc(Oc2ccccc2CNCC2CCN(CC3CCCCC3)CC2)cc1
inactive: growth inhibition [1] 28% | inhibition [2] 34% | inhibition [3] -8% | outcome [5] | outcome [6] | outcome [7] | outcome [8]
active: growth inhibition [4] 85%

O=C(CCc1cnc[nH]1)Nc1cccc(-c2ccc(-c3nc4ccc(F)cc4[nH]3)s2)c1
inactive: inhibition [2] 17% | inhibition [3] -3% | outcome [5] | outcome [6] | outcome [7] | outcome [8]
active: growth inhibition [1] 69% | growth inhibition [4] 101%

O=C1C(c2ccccc2)=C(Nc2cccc(OC(F)(F)C(F)F)c2)c2ccccc21
inactive: inhibition [2] -5% | inhibition [3] 0% | outcome [5] | outcome [6] | outcome [7] | outcome [8]
active: growth inhibition [1] 96% | growth inhibition [4] 96%

CCCN1CCc2c(sc3nc(SCC(=O)Nc4ccc(C)cc4)n(-c4ccc(C)cc4)c(=O)c23)C1
active: growth inhibition [1] 71% | growth inhibition [4] 92%
inactive: inhibition [2] 0% | inhibition [3] -5% | outcome [5] | outcome [6] | outcome [7] | outcome [8]

COc1ccc2nc(-c3ccccc3)cc(NN=Cc3ccc([N+](=O)[O-])cc3)c2c1
inactive: inhibition [3] 7% | outcome [5] | outcome [6] | outcome [7] | outcome [8]
active: growth inhibition [1] 100% | inhibition [2] 89% | growth inhibition [4] 102%
